Tests used:
Experiment in all cases: PBM binding z-score (relative to random genomic background probes); higher = stronger binding; sequences stand for … in GC…GCGATTGACAGCGTAGAATGAAGG
[1] = system: PPARg:RXRa DBDmut IVT, anti-RXR (DBD mutation: RXRa K156A/R161A, NR concentration 270 nM, RXRa partner concentration 90 nM)
Method in brief: (§1)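 Random background probes are the reference for binding z-scores. These scores derive from regression-normalized fluorescence on custom Agilent 4×180K protein-binding microarrays incubated 1 h with ligand-free nuclear receptor dimers. Binding was detected with antibodies against each partner (one per run).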

[2] = system: PPARg:RXRa IVT, anti-PPARg (NR concentration 270 nM, RXRa partner concentration 90 nM)
Method in brief: as §1

[3] = system: PPARg DBDmut:RXRa IVT, anti-PPARg (DBD mutation: PPARg1 K132A/R137A, NR concentration 270 nM, RXRa partner concentration 90 nM)
Method in brief: as §1

[4] = system: PPARg DBDmut IVT, anti-PPARg (DBD mutation: PPARg1 K132A/R137A, NR concentration 270 nM)
Method in brief: as §1

[5] = system: PPARg homodimer (NR concentration 180 nM)
Method in brief: as §1

[6] = system: PXR:RXRa (NR concentration 270 nM, RXRa partner concentration 90 nM)
Method in brief: as §1

[7] = system: PXR homodimer (NR concentration 270 nM)
Method in brief: as §1

[8] = system: RARa:RXR (NR concentration 270 nM, RXRa partner concentration 90 nM)
Method in brief: as §1

[9] = system: RARa homodimer (NR concentration 270 nM)
Method in brief: as §1

[10] = system: RARb:RXRa (NR concentration 270 nM, RXRa partner concentration 90 nM)
Method in brief: as §1

[11] = system: RARb homodimer (NR concentration 270 nM)
Method in brief: as §1

[12] = system: RARg:RXRa (NR concentration 270 nM, RXRa partner concentration 90 nM)
Method in brief: as §1

[13] = system: RARg homodimer (NR concentration 270 nM)
Method in brief: as §1

[14] = system: RXRa DBDmut IVT, anti-RXR (DBD mutation: RXRa K156A/R161A, NR concentration 90 nM)
Method in brief: as §1

[15] = system: RXRa homodimer (NR concentration 180 nM)
Method in brief: as §1

[16] = system: THRa:RXRa (NR concentration 90 nM, RXRa partner concentration 90 nM)
Method in brief: as §1

[17] = system: THRa homodimer (NR concentration 90 nM)
Method in brief: as §1

[18] = system: VDR homodimer (NR concentration 270 nM)
Method in brief: as §1

Sequence | PBM binding z-score [1] | PBM binding z-score [2] | PBM binding z-score [3] | PBM binding z-score [4] | PBM binding z-score [5] | PBM binding z-score [6] | PBM binding z-score [7] | PBM binding z-score [8] | PBM binding z-score [9] | PBM binding z-score [10] | PBM binding z-score [11] | PBM binding z-score [12] | PBM binding z-score [13] | PBM binding z-score [14] | PBM binding z-score [15] | PBM binding z-score [16] | PBM binding z-score [17] | PBM binding z-score [18]
ATCTCTAGGTAAGACTCAGTTTAGTGAAGAACGC | 2.06 | 1.06 | 1.01 | 0.79 | 0.494 | 0.177 | 0.554 | 0.162 | 1.22 | 0.222 | 0.134 | 0.228 | 0.235 | 0.443 | -0.191 | 0.364 | 0.619 | 0.252
ATCCCTAGGTAACAAGTTCAGTGAAAGAGAGGAC | 0.293 | 0.638 | 0.652 | 0.582 | 1.15 | 1.7 | 1.53 | 0.808 | 0.946 | 1.51 | 1.94 | 1.09 | 1.15 | 0.955 | 0.712 | 1.65 | 1.17 | 2.48
GCTTACGGGTCAAAGGTTATAGAATGAATAGAAT | 4.71 | 5.44 | 1.37 | 1.09 | 1.73 | 6.07 | 0.466 | 8.42 | 0.715 | 4.59 | 3.44 | 6.87 | 5.16 | 2.45 | 9.56 | 3.89 | 0.468 | 1.96
ATCTCTAGGTAAAGTTCAGTCAAAGATCGATAGA | 1.91 | 2.68 | 1.08 | 1.44 | 1.63 | 2.32 | 1.93 | 1.48 | 1.68 | 2.55 | 2.8 | 2.17 | 2.39 | 1.6 | 1.35 | 1.46 | 0.288 | 2.11
CGAACTAAGTCAGAACAGGACAGTGAAGGATGAT | 0.607 | 0.0567 | 0.659 | 0.276 | 0.404 | -0.17 | 0.204 | 0.137 | 0.452 | -0.103 | 0.68 | 0.103 | 0.431 | 0.106 | 0.167 | 1.14 | -0.281 | -0.107
CTACCAAGGAGAACAAGGTCGTTGATTACTATTC | 0.168 | 0.269 | -0.0895 | 0.25 | 0.615 | 1.23 | 1.05 | 1.17 | 0.421 | 0.589 | 1.14 | 0.413 | 0.266 | 1.2 | 0.732 | 1.87 | 1.05 | 1.73
CGAACTAGGTCATTGACAGGACAGTGAATAGTAA | 8.1 | 8.32 | 2.23 | 1.53 | 1.77 | 1.89 | 0.245 | 2.44 | 0.499 | 3.79 | 2.71 | 4.63 | 4.21 | 2.33 | 2.61 | 2.98 | 0.802 | 0.793
CCGACTGGGGCATATGGTTACCATAAGCCAGCCC | 1.89 | 2.21 | -0.616 | -1.62 | -0.697 | -0.746 | -0.567 | -0.363 | -0.355 | 0.172 | -0.243 | -0.00585 | 0.046 | -0.59 | 0.109 | -1.07 | -0.688 | -0.752
CCTTACGGGTCAAGGTTCTAGCACGGGTGGTACG | 1.5 | 3.25 | 0.0121 | -0.395 | 2.56 | 2.98 | -0.35 | 3.97 | 0.251 | 4.05 | 3.2 | 4.78 | 4.47 | 0.551 | 4.96 | 2.39 | 0.0737 | 1.51
CCTTATGGGTCAAGGTTATAGCACGGGTGGTACG | 4.52 | 5.46 | 1.19 | 0.531 | 2.47 | 2.43 | 0.248 | 3.32 | 0.847 | 3.63 | 2.91 | 4.01 | 4.26 | 0.11 | 3.78 | 2.22 | 0.64 | 1
TCGAGTAGGTTAGTCGGGGCATTGAGCCAACATA | 2.07 | 2.19 | -0.804 | -1.03 | -0.25 | -0.121 | -0.392 | 0.186 | -0.979 | 0.355 | 0.349 | -0.11 | 0.0255 | 0.159 | -0.18 | 1 | -0.457 | -0.0737
GAGACTGGGGCATCAGCAGGTTACCATAACTTAA | 4.76 | 4.68 | 0.663 | 0.792 | 0.579 | 0.391 | 0.295 | 0.706 | -0.0469 | 1.09 | 1.46 | 0.941 | 0.703 | 0.142 | 0.509 | 1.3 | 0.361 | -0.0346
GGTATTAGTTGAAAGGGCAACCGAATGATTCTCG | 0.803 | 1.67 | 1.15 | 0.67 | 2.69 | 1.23 | 1.44 | 1.88 | 2.51 | 2.42 | 2.53 | 1.76 | 1.81 | 0.965 | 1.5 | 1.08 | 0.579 | 1.23
CCGACTTGGGCATAAGGTTACCATAAGCCAGCCC | -0.117 | -0.425 | -0.991 | -1.38 | 0.34 | 0.211 | -0.364 | 0.822 | -0.32 | 0.922 | 0.962 | 0.45 | 0.236 | -0.0632 | 0.906 | 1.84 | 1.27 | -0.535
